PubChem BioAssay (Tox21)
“And” between values parts separate entries of the source, which are not always exact repeats. Identical values can stand only once. Records with an inconclusive call do not appear. A call without a number means that no potency is given here. Some compounds were tested as several samples or in several runs, with calls that do not always agree. The source made the active and inactive calls. Unless noted, calls come from the whole dose curve; as a rule, active = well fitted curve in the direction sought with a large enough effect in the repeat runs; inconclusive = weak or mixed curves; inactive = no such curve, though single readings can be large; an effect the other way counts as inactive or inconclusive.

Tests used:
[1] = qHTS assay to identify small molecule antagonists of the thyroid receptor (TR) signaling pathway - cell viability counter screen (AID 743064); note: nearly all actives have a fitted effect of over 50% in size; note: potency is the fitted concentration of half-maximal effect
Procedure, shortened: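 CellTiter-Fluor readout, 30 min at 37 °C/5% CO2, following 23.5 h incubation of GH3.TRE-Luc cells with test compound and 1 nM T3 (final).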

[2] = qHTS assay to identify small molecule antagonists of the thyroid receptor (TR) signaling pathway (AID 743065); note: nearly all actives have a fitted effect of over 55% in size; note: potency is the fitted concentration of half-maximal effect
Procedure, shortened: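 GH3.TRE-Luc rat pituitary cells carrying two TR response elements driving luciferase were plated for 4 h, given compound plus 1 nM T3 (final), and incubated 23.5 h at 37 C. ONE-Glo luminescence measured reporter inhibition; CellTiter-Fluor fluorescence tracked cytotoxicity.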

[3] = system: thyroid hormone receptor (rat, GH3 cells); assay: qHTS assay to identify small molecule agonists of the thyroid receptor (TR) signaling pathway (AID 743066; calls by dose curve; note: potency is the fitted concentration of half-maximal effect)
[4] = qHTS assay to identify small molecule antagonists of the estrogen receptor alpha (ER-alpha) signaling pathway - cell viability counter screen (AID 743074; calls by dose curve;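 note: HEK293 cells carrying ER-alpha-UAS-bla reporter stimulated with 17beta-estradiol; nearly all actives have a fitted effect of over 45% in size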)
[5] = qHTS assay to identify small molecule antagonists of the estrogen receptor alpha (ER-alpha) signaling pathway using the BG1 cell line - cell viability counter screen (AID 743081);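 note: compound given together with 17beta-estradiol as the ER stimulus; series mostly up to about 70 µM; nearly all actives have a fitted effect of over 45% in size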
Aromatase (Homo sapiens) = Aromatase (Homo sapiens) (UniProt P11511); assay: qHTS assay to identify aromatase inhibitors (AID 743083); note: nearly all actives have a fitted effect of over 55% in size; note: potency is the fitted concentration of half-maximal effect
Aromatase (Homo sapiens), sequence (P11511 whole entry, looked up): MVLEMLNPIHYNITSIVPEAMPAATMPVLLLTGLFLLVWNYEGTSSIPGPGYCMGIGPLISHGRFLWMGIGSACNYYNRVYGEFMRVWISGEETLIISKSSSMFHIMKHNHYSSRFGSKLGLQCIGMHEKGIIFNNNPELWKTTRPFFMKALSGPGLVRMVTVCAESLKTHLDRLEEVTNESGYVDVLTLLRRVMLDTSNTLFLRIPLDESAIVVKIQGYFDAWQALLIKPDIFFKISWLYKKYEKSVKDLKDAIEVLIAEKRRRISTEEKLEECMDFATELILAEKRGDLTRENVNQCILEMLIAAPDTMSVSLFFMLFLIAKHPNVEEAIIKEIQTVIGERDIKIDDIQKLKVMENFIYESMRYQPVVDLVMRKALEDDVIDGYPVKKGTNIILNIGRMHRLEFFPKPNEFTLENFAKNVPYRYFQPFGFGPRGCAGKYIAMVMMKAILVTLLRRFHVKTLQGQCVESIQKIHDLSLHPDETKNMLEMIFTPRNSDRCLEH

[6] = qHTS assay to identify aromatase inhibitors - cell viability counter screen (AID 743084);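 note: cells stimulated with testosterone during compound exposure; nearly all actives have a fitted effect of over 55% in size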; note: potency is the fitted concentration of half-maximal effect
[7] = biological target: Aryl hydrocarbon receptor (Homo sapiens) (UniProt P35869); assay: qHTS assay to identify small molecule that activate the aryl hydrocarbon receptor (AhR) signaling pathway (AID 743085); note: nearly all actives have a fitted effect of over 15% in size; note: potency is the fitted concentration of half-maximal effect;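 for activation: HG2L7.5c1 human HepG2 liver cells with stably integrated DRE-driven firefly reporter; series mostly up to about 70 µM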
Aryl hydrocarbon receptor (Homo sapiens), sequence (P35869 whole entry, looked up): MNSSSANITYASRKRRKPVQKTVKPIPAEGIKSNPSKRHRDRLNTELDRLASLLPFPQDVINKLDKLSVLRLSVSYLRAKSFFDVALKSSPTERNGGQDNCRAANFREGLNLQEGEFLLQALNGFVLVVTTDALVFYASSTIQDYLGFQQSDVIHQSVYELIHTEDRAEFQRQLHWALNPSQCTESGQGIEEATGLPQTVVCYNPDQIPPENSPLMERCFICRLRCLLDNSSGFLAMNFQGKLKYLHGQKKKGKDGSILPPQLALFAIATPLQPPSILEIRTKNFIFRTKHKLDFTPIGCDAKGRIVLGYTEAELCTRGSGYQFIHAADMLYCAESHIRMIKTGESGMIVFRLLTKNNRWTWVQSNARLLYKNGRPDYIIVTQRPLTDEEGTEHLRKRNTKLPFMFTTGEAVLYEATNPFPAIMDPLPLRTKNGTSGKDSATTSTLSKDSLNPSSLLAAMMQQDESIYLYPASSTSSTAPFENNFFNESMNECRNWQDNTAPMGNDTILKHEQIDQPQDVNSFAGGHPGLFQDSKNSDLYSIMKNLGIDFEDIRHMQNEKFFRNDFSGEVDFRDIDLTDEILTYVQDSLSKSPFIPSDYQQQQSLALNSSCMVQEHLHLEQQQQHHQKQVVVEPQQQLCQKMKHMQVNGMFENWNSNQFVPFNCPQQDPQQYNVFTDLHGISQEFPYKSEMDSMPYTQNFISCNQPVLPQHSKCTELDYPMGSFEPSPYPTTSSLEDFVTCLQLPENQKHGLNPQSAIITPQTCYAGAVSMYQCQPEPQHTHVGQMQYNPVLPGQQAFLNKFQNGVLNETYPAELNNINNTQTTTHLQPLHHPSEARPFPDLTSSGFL
Procedure, shortened: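 Stably transfected human liver carcinoma cells (HG2L7.5c1; 20 DRE-firefly luciferase) were incubated 5 h, dosed, and kept 24 h at 37C. Agonism was scored from increased luciferase luminescence.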

[8] = qHTS assay to identify small molecule that activate the aryl hydrocarbon receptor (AhR) signaling pathway - cell viability counter screen (AID 743086);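 note: HepG2 liver cells carrying the AhR DRE luciferase reporter; series mostly up to about 70 µM; nearly all actives have a fitted effect of over 45% in size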
Procedure, shortened: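 HepG2-AhR-luc (HG2L7.5c1) cells, 4000/well, were preincubated 5 h at 37C, exposed to compound in qHTS format for 24 hr at 37C, then given CellTiter-Fluor for 30 min; viability was read as fluorescence in the reporter wells.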

[9] = biological target: Peroxisome proliferator-activated receptor gamma (Homo sapiens) (UniProt P37231); assay: qHTS assay to identify small molecule agonists of the peroxisome proliferator-activated receptor gamma (PPARg) signaling pathway (AID 743094; active = well fitted activation curve with a large enough effect in the signal ratio in the repeat runs, not every such curve was filed as active; the % refers to the signal ratio)
Peroxisome proliferator-activated receptor gamma (Homo sapiens), sequence (P37231 whole entry, looked up): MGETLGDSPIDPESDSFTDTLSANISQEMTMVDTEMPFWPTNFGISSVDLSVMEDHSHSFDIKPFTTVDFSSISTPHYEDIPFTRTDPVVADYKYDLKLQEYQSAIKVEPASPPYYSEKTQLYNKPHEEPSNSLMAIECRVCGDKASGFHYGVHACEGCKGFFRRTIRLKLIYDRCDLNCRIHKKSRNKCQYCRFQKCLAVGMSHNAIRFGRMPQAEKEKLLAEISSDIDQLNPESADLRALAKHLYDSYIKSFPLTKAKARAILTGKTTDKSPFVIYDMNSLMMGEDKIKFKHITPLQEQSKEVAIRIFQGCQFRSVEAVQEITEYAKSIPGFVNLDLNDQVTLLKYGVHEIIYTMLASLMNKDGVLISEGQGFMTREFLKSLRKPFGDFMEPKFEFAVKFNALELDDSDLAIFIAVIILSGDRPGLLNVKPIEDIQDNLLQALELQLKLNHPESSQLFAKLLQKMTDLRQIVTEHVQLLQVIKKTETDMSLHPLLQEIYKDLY
Procedure, shortened: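 GeneBLAzer PPARg UAS-bla HEK293H cells were plated, rested 5 h, then exposed to compounds for 17 h at 37C. Beta-lactamase activity was read by LiveBLAzer B/G FRET substrate fluorescence after 1 h at room temperature.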

[10] = biological target: Peroxisome proliferator-activated receptor gamma (Homo sapiens) (UniProt P37231); assay: qHTS assay to identify small molecule antagonists of the peroxisome proliferator-activated receptor gamma (PPARg) signaling pathway (AID 743191; calls by dose curve; note: series mostly up to about 63 µM; nearly all actives have a fitted effect of over 30% in size)
Procedure, shortened: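 GeneBLAzer PPARg UAS-bla HEK293H cells carrying a UAS-driven beta-lactamase reporter were plated at 3000 cells/well, preincubated 5 h at 37C, then given compound for 17 h at 37C; LiveBLAzer B/G FRET substrate was read after 1 h at room temperature.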

[11] = qHTS assay to identify small molecule antagonists of the peroxisome proliferator-activated receptor gamma (PPARg) signaling pathway - cell viability counter screen (AID 743194); note: nearly all actives have a fitted effect of over 55% in size
Procedure, shortened: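 PPARg-UAS-bla HEK293H cells were plated, rested 5 h at 37 C, then treated with compounds plus rosiglitazone (50 nM final) for 17 h at 37 C; viability was then read by CellTiter-Glo luminescence after 30 min at room temperature.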

[12] = qHTS assay for small molecule agonists of the antioxidant response element (ARE) signaling pathway (AID 743202; active = well fitted activation curve with a large enough effect in the signal ratio in the repeat runs, not every such curve was filed as active; the % refers to the signal ratio)
Procedure, shortened: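 Read-out: LiveBLAzer B/G FRET substrate fluorescence after 2 h at room temperature, following 16 h compound treatment at 37 C of HepG2 cells carrying an ARE-driven beta-lactamase reporter.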

[13] = qHTS assay for small molecule agonists of the antioxidant response element (ARE) signaling pathway - cell viability counter screen (AID 743203; calls by dose curve; note: nearly all actives have a fitted effect of over 55% in size)
Procedure, shortened: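 ARE-bla HepG2 cells were plated, rested 5 h at 37C/5% CO2, then exposed to compounds in DMSO for 16 h. Viability was read as CellTiter-Glo luminescence after 30 min at room temperature, in the same wells as the ARE screen.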

[14] = qHTS assay for small molecule activators of the heat shock response signaling pathway (AID 743210; active = well fitted activation curve with a large enough effect in the signal ratio in the repeat runs, with a control signal flat, not every such curve was filed as active; the % refers to the signal ratio; note: series mostly up to about 63 µM)
Procedure, shortened: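 HSE-bla HeLa cells (beta-lactamase reporter under heat shock response elements) were exposed to compounds for 5 h at 37 C, then loaded with LiveBLAzer B/G FRET substrate for 2.5 h at room temperature before fluorescence reading.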

[15] = qHTS assay for small molecule activators of the heat shock response signaling pathway - cell viability counter screen (AID 743209); note: nearly all actives have a fitted effect of over 50% in size
Procedure, shortened: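 HSE-bla HeLa cells plated overnight, then exposed to Tox21 compounds (23 nL in DMSO) for 5 h at 37 C. After the bla reporter read, CellTiter-Glo was added in the same wells and luminescence read after 30 min at room temperature.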

[16] = biological target: Estrogen receptor (Homo sapiens) (UniProt P03372); assay: qHTS assay to identify small molecule agonists of the estrogen receptor alpha (ER-alpha) signaling pathway (AID 743075; calls by dose curve;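 note: HEK293 GripTite cells with ER-alpha and UAS-driven beta-lactamase reporter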)
Estrogen receptor (Homo sapiens), sequence (P03372 whole entry, looked up): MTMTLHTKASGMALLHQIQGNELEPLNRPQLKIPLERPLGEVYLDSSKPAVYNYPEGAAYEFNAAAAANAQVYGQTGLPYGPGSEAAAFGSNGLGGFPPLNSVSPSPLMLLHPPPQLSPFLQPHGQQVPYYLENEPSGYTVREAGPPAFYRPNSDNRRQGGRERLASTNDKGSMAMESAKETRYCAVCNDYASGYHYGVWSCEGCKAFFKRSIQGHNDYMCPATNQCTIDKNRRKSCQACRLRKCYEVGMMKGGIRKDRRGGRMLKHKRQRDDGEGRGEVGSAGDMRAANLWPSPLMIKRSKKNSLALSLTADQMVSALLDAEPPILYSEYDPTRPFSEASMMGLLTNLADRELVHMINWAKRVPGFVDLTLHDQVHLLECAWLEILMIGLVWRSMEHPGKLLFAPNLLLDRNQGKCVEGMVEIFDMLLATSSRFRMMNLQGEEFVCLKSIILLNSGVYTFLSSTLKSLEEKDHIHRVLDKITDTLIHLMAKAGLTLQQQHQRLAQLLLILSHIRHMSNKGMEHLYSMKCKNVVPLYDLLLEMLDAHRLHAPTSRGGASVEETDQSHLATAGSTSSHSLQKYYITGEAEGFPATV

[17] = biological target: Estrogen receptor (Homo sapiens) (UniProt P03372); assay: qHTS assay to identify small molecule agonists of the estrogen receptor alpha (ER-alpha) signaling pathway using the BG1 cell line (AID 743079); note: nearly all actives have a fitted effect of over 20% in size
[18] = qHTS assay to identify small molecule antagonists of the estrogen receptor alpha (ER-alpha) signaling pathway using the BG1 cell line (AID 743080; calls by dose curve;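 note: BG1 cells stimulated with 17beta-estradiol alongside compound; series mostly up to about 70 µM; nearly all actives have a fitted effect of over 25% in size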)
Procedure, shortened: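 Luminescence from a 4×ERE-luciferase reporter in BG1-Luc-4E2 cells served as read-out. Cells, pre-cultured 5 days in stripped-serum phenol-red-free medium, were exposed to compound with 17beta-estradiol co-stimulation for 21.5 h at 37 C.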

Row | Structure (SMILES) | Potency [1] | Potency [2] | Potency [3] | outcome [4] | Potency [5] | Potency (Aromatase (Homo sapiens)) | Potency [6] | Potency [7] | outcome [8] | outcome [9] | outcome [10] | outcome [11] | Potency [12] | outcome [13] | Potency [14] | outcome [15] | Potency [16] | Potency [17] | Potency [18]
1 | CCCC(C)=O | inactive | inactive | inactive | inactive | inactive | inactive | inactive | inactive | inactive | inactive | inactive | inactive | inactive | inactive | inactive | – | – | – | –
2 | O=c1[nH]nnc2ccccc12 | inactive | inactive | inactive | inactive | inactive | inactive | inactive | inactive | – | inactive | inactive | inactive | inactive | inactive | inactive | inactive | – | – | –
3 | O=C(O)c1cc(C(=O)O)cc(S(=O)(=O)O)c1 | inactive | inactive | inactive | inactive | inactive | inactive | inactive | inactive | inactive | – | inactive | inactive | inactive | inactive | inactive | inactive | – | – | –
4 | O=C(O)c1ccc(C(=O)O)cc1 | inactive | inactive | inactive | inactive | inactive | inactive | inactive | inactive | inactive | – | inactive | inactive | inactive | inactive | inactive | inactive | – | – | –
5 | Cc1ccc(S(N)(=O)=O)cc1 | inactive | inactive | inactive | inactive | inactive | inactive | inactive | inactive | inactive | inactive | inactive | inactive | inactive | inactive | inactive | inactive | – | – | –
6 | Cc1occc(=O)c1O | inactive | inactive | inactive and 50.9 µM (active) | inactive | inactive | inactive | inactive | inactive | inactive | – | inactive | inactive | inactive | inactive | inactive | inactive | – | – | –
7 | Cc1cnc(C(=O)NCCc2ccc(S(=O)(=O)NC(=O)NC3CCCCC3)cc2)cn1 | inactive | inactive | inactive | inactive | inactive | – | inactive | – | – | – | – | inactive | – | inactive | inactive | – | inactive | inactive | inactive
8 | O=c1[nH]c(=O)n([C@H]2CCCO2)cc1F | inactive | inactive | inactive | inactive | inactive | inactive | inactive | inactive | inactive | inactive | inactive | inactive | inactive | inactive | inactive | inactive | – | – | –
9 | CCCCCCOCCO | inactive | inactive | inactive | inactive | inactive | inactive | inactive | inactive | – | – | inactive | inactive | inactive | inactive | inactive | – | inactive | inactive | inactive
10 | CCCCCC(N)=O | inactive | inactive | inactive | inactive | inactive | inactive | inactive | inactive | – | inactive | inactive | inactive | inactive | inactive | inactive | inactive | – | – | –
11 | Fc1ccc(Br)cc1 | inactive | inactive | inactive | inactive | inactive | inactive | inactive | inactive | – | – | inactive | inactive | inactive | inactive | inactive | inactive | inactive | inactive | inactive
12 | CCC(O)OCCCOC (stereo not drawn) | inactive | inactive | inactive | inactive | inactive | inactive | inactive | inactive | inactive | inactive | inactive | inactive | inactive | inactive | inactive | inactive | – | – | –
13 | CN(C)CCOCCN(C)C | inactive | inactive | inactive | inactive | inactive | inactive | inactive | 62.3 µM (active) and inactive | inactive | inactive | inactive | inactive | inactive | inactive | inactive | inactive | – | – | –
14 | CCCCCOC(C)=O | inactive | inactive | inactive | inactive | inactive | inactive | inactive | inactive | – | – | inactive | inactive | inactive | inactive | inactive | – | inactive | inactive | inactive
15 | CC[C@H](C)C(=O)O[C@H]1C[C@@H](C)C=C2C=C[C@H](C)[C@H](CC[C@@H]3C[C@@H](O)CC(=O)O3)[C@H]21 | 62 µM (active) and 60.8 µM (active) | 62 µM (active) and 54.2 µM (active) | inactive | inactive | inactive | 11.9 µM (active) and 34.9 µM (active) and 27.2 µM (active) | inactive and 62 µM (active) | inactive | – | – | inactive | inactive | – | inactive | inactive | – | inactive | inactive | –
16 | N[C@@H](Cc1cc(I)c(Oc2cc(I)c(O)c(I)c2)c(I)c1)C(=O)O | inactive | inactive | 8.4 nM (active) and 10.9 nM (active) | inactive | inactive | inactive | inactive | 13.8 µM (active) | inactive | – | – | inactive | inactive | inactive | inactive | inactive | – | – | –
17 | C[C@H]1C[C@@H]2[C@H]([C@@H](O)C[C@@]3(C)[C@H]2CC[C@]3(O)C(=O)CO)[C@@]2(C)C=CC(=O)C=C12 | inactive | inactive | inactive | inactive | inactive | inactive | inactive | inactive | – | inactive | inactive | inactive | inactive | inactive | – | inactive | – | – | –
18 | CC(c1cc2ccccc2s1)N(O)C(N)=O (stereo not drawn) | inactive | inactive | inactive | inactive | inactive | inactive | inactive | – | inactive | – | – | inactive | inactive | inactive | inactive | inactive | inactive | inactive | inactive
